Records with an inconclusive call do not appear. A call without a number means that no potency is given here. Calls of active or inactive are those of the source. Calls follow the shape of the dose curve; as a rule, active = well fitted inhibition curve with a large enough effect; inconclusive = small, poorly fitted or top-dose-only effect, or effect the other way; inactive = flat fitted curve, though single readings scatter.
What follows are compounds tested against Ubiquitin carboxyl-terminal hydrolase 2 (Homo sapiens) (UniProt O75604) (assay: Confirmation Assay for Inhibitors of Ubiquitin-specific Protease USP2a Using CHOP2 as the Reporter). Conditions: USP2 core, Ub-CHOP2 coupled reporter fluorescence; series mostly up to 38.3 µM.
Sequence of Ubiquitin carboxyl-terminal hydrolase 2 (Homo sapiens) (O75604 whole entry, looked up): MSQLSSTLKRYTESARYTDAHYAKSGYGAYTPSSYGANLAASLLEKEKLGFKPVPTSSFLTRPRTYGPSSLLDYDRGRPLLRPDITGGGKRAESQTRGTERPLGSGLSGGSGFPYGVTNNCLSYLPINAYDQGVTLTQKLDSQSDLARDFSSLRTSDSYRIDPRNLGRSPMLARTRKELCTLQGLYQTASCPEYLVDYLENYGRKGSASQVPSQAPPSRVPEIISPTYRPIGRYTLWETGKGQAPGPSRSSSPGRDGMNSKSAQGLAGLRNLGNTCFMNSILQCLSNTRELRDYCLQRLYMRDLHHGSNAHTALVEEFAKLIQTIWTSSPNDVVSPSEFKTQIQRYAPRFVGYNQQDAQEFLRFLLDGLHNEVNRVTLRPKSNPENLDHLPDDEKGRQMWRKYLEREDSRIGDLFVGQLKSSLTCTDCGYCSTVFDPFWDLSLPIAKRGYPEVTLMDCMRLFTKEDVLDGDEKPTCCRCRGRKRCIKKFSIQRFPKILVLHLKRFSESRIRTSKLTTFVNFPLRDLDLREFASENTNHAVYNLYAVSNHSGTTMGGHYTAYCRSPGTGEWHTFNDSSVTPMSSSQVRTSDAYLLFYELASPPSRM
How it was run: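 USP2 core (10 nM final) was preincubated with compound for 30 min at RT in Tris-HCl pH 8.0, CaCl2, beta-mercaptoethanol, CHAPS. Ub-CHOP2 and reporter substrate (25 nM final each) were added, and fluorescence (Ex 485/Em 531 nm) was read after 60 min.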
Also: nearly all actives have a fitted effect of over 55% in size.
Potency is read from the fitted curve at half-maximal effect.

Row | Structure (SMILES) | Potency
1 | Cc1ccc2[nH]c(C)c(CCNC(=O)c3cc4cc([N+](=O)[O-])ccc4oc3=O)c2c1 | inactive
2 | Cc1ccccc1OCc1nc2ccccc2c(=O)n1N | inactive
3 | COc1cccc(NC(=O)Cc2ccccc2)c1 | inactive
4 | Nc1c(C(=O)NCC2CCCO2)sc2nc3c(c(-c4ccco4)c12)CC/C3=C\c1ccco1 (stereo not given) | 4.14 µM (active)
5 | C=C(C)COc1ccc(-c2[nH]ncc2Oc2ccccc2OCC)c(O)c1 | inactive
6 | Cc1ccc(NC(=O)CSc2nnc(COc3ccc(C#N)cc3)n2-c2ccccc2)cc1C | inactive
7 | COc1cc(OC)cc(-c2c(C#Cc3ccsc3)c3cc(-c4ccc(OC)c(OC)c4)ccc3n2C)c1 | inactive
8 | O=C(CSc1ncn[nH]1)Nc1ccc(Br)cc1F | inactive
9 | O=C(Nc1cccc(-c2nn[nH]n2)c1)c1ccc(Br)s1 | 5.21 µM (active)
10 | Cn1c(C(=O)N2CCN(Cc3ccc4c(c3)OCO4)CC2)cc2sccc21 | inactive
11 | O=C1/C(=C/C=C/c2ccco2)SC(=S)N1c1ccc(O)cc1 | 5.21 µM (active)
12 | COc1cc(/C=C/C(=O)OCC(=O)NC(=O)NCc2ccco2)ccc1OC(F)F | inactive
13 | CS(=O)(=O)c1ccc(C(=O)Nc2nc(-c3ccco3)c(-c3ccco3)s2)cc1 | inactive
14 | COc1ccc(/C=C2/SC(=S)N(c3ccc(S(=O)(=O)Nc4nccs4)cc3)C2=O)cc1 | 13.1 µM (active)
15 | C/C(CC(=O)N1CCCC1)=N\NC(=O)c1cc2ccccc2cc1O | inactive
16 | Cn1c(=O)c(C(=O)Nc2ncccc2O)c(O)c2ccccc21 | inactive
17 | O=C(N/N=C1\CC(c2ccccc2)Oc2ccccc21)c1ccc(O)cc1 (stereo not given) | inactive
18 | CC(C)(C)OC(=O)C[C@H]1C/C=C\C[C@H](CC(=O)N(CCO)Cc2ccccc2)C(=O)NC[C@H](c2ccccc2)OC1=O | inactive
19 | COc1cc(C2C(C#N)=C(N)Oc3c2ccc2ccccc32)ccc1OCC(=O)Nc1cccc(C)c1 (stereo not given) | inactive
20 | COc1ccccc1C1NC(c2ccccc2OC)C(C)C(=O)C1C (stereo not given) | inactive

Row | Structure (SMILES) | Potency
21 | CCOC(=O)c1c(NC(C)=O)sc2c1CCCNC2=O | inactive
22 | CCOc1ccc(C(=O)c2ccc(OCC)c(N)c2)cc1N | inactive
23 | Cc1[nH]c2ccccc2c1C(c1ccccn1)c1c(C)[nH]c2ccccc12 | inactive
24 | Cc1ccc(NC(=O)c2cc(-c3ccco3)nc3ccccc23)cc1S(=O)(=O)N1CCOCC1 | 11.7 µM (active)
25 | CC(=O)N1CCCc2cc(S(=O)(=O)CCC(=O)N3CCN(c4cccc(C)c4)C(C)C3)ccc21 (stereo not given) | inactive
26 | O=S(=O)(c1ccccc1)N(CC1CO1)c1cc(Cl)ccc1Cl (stereo not given) | inactive
27 | Cc1cc(NC(=O)COC(=O)CCCOc2ccc(Cl)cc2C)no1 | inactive
28 | O=C(CSCc1cnn(-c2ccccc2)c1-n1cccc1)NCC1CCCO1 (stereo not given) | inactive
29 | CCOC(=O)Cn1c(=O)oc2cc(S(=O)(=O)Nc3cc(Cl)ccc3OC)ccc21 | inactive
30 | CC1=NC(C(F)(F)F)(C(F)(F)F)C2=C(CC(C)(C)CC2=O)N1Cc1ccco1 | inactive
31 | O=C(CSc1ccc(Br)c2cccc(Cl)c12)Nc1ccc(S(=O)(=O)Nc2nccs2)cc1 | 9.27 µM (active)
32 | O=C(O)C1Nc2c(O)cc(Cl)c([N+](=O)[O-])c2C2C=CCC12 (stereo not given) | 9.27 µM (active)
33 | O=C(O)CP(=O)(c1ccccc1)c1ccccc1 | inactive
34 | CCN(CC)CCNc1nc(-c2ccccc2)c2c(c1C#N)CC(C)(C)OC2 | inactive
35 | COC(=O)c1[nH]c2ccc(C)cc2c1NC(=O)CN1CCCc2ccccc21 | inactive
36 | O=C(NCCN1C(=O)CSC1=O)C1CC(=O)N(c2ccccc2)C1 (stereo not given) | inactive
37 | CC(C)CC(=O)NC(=S)Nc1nc(-c2ccc(Cl)cc2)cs1 | inactive
38 | O=C(OCc1nc2ccccc2[n+]([O-])c1C(=O)c1ccccc1)c1cccs1 | inactive
39 | C[C@@H]1CN([C@@H](C)CO)C(=O)c2cc(NC(=O)CCC(F)(F)F)ccc2O[C@H]1CN(C)S(=O)(=O)c1ccc(Cl)cc1 | inactive
40 | C#CCOCCOCCOCCNc1nc(N2CCN(C(=O)CCCCCCCCCCNC(=O)[C@H](CO)n3cc(CCCSC)nn3)CC2)nc(N2CCN(C(=O)CCCCCCCCCCNC(=O)[C@H](CCCN=C(N)N)n3cc(C[C@@H](C)CC)nn3)CC2)n1 | 18.5 µM (active)

From PubChem BioAssay AID493168 (National Center for Advancing Translational Sciences (NCATS), 2011)
